Compounds with a hit are over-represented: about 4.5% of the library has one in this group of screens.
aSyn 5UTR inh: MLPCN primary screen, SNCA 5' untranslated region. alpha-synuclein 5'UTR reporter, inhibitor activity. inhibition, % (tested at 7.5 µM). 0.82% of 300,000 active. AID 1813; in the data active means inhibition above about 60%; inconclusive means no clear call, values can overlap the other calls;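 further: H4 neuroglioblastoma cells stably carrying SNCA 5'UTR luciferase fusion; 0% = DMSO wells and 100% = positive control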
Mdm2 MdmX PPI: human Mdm2/MdmX binding inhibition; O15151+Q00987; inhibition, % at 8 µM; AID 485346; SaOS-2 split-luciferase Mdm2/MdmX complementation, luminescence; 3% of 330,000 active;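 active means inhibition of at least 50% at 8 µM in the primary screen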
Jurkat NFkB inh: lowers PMA/ionomycin-induced NF-kB signal in Jurkat cells. PMA/ionomycin-induced NF-kB luciferase reporter, luminescence. inhibition, % at 4 µM. 0.53% of 330,000 active; in the data active means inhibition above about 50%
697 NFkB inh: lowers PMA/ionomycin-induced NF-kB signal in 697 B cells | 697 B-cell NF-kB luciferase reporter, 16 h | inhibition, % at 4 µM | 0.33% of 330,000 active | AID 435022; in the data active means inhibition above about 35%
CSC inhib: cancer stem cell inhibition; cancer stem cell-like cells viability, luminescence; inhibition, % at 7.5 µM; 1.1% of 300,000 active; AID 2717; in the data active means inhibition above about 75%; inconclusive means no clear call, values can overlap the other calls; tested in HMLE shEcad cells
Gli-Sufu block: Gli-Sufu pathway antagonism; 0.74% of 340,000 active; inhibition, % at 5 µM; Sufu-KO-LIGHT fibroblasts, Gli luciferase reporter luminescence; AID 588413;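 active means inhibition above about 55%, limit read from the data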;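 further: 0% = DMSO-treated cells and 100% = wells with medium but no cells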
Mdm2-MdmX conf: human Mdm2/MdmX binding inhibition, confirmed | shares compounds with Mdm2 MdmX PPI | luminescent assay | inhibition, % at 8 µM | 55% of 10,000 active; in the data active means inhibition above about 40%
Full FLuc ctr: inhibits full-length luciferase, flagging false Mdm2/MdmX hits | shares compounds with Mdm2 MdmX PPI | SaOS-2 full-length luciferase counterscreen, luminescence | inhibition, % at 8 µM | 77% of 6,200 active;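 active means mean inhibition at 8 µM reaching about 37%, which flags the compound as non-specific, limit read from the data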;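 further: p53-null SaOS-2 cells with luciferase driven by a doxycycline-inducible promoter; compound on cells about two nights before reading with doxycycline added after day one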
* marks the source's active call; other numbers are inactive results; u = inconclusive; x = no result shown; ! = not confirmed by another sample.

SMILES	aSyn 5UTR inh	Mdm2 MdmX PPI	Jurkat NFkB inh	697 NFkB inh	CSC inhib	Gli-Sufu block	Mdm2-MdmX conf	Full FLuc ctr
CC(=O)c1sc(NC(=O)c2ccco2)nc1-c1ccccc1	-115.0	-41.8	-13.9	-62.9	-7.6	-54.7	x	x
N=c1ccn(Cc2cccc(Cl)c2)cc1	34.4	24.0	20.2	28.7	14.9	24.3	x	x
Cc1cc(C)n(-c2ccc(C(=O)N3CCN(S(=O)(=O)c4ccc(Cl)cc4)CC3)cc2)n1	x	6.0	0.7	-8.0	11.8	-3.1	x	x
O=C(Nc1nc(-c2ccccn2)cs1)c1ccc(F)c(S(=O)(=O)N2CCOCC2)c1	x	75.6*	14.1	-55.9	x	48.1	86.2*	25.6
Cn1c(=O)c(C(=O)NCC2CCCO2)c(O)c2ccccc21 (centres undefined)	-67.4	77.7*	-62.5	-77.4	2.7	-27.8	45.1*	22.0
Cc1cccc2cc(CN(C(=O)c3cnccn3)C3CCCCC3)c(Cl)nc12	32.7	84.4*	-12.8	-30.0	10.8	10.5	82.6*	36.3*
O=C(O)CSc1nnc(-c2ccc3c(c2)OCO3)o1	9.8	18.1	1.4	22.6	7.4	2.5	x	x
C=C(C)CNC(=S)NNC(=O)CCn1c2ccc(Cl)cc2c2cc(Cl)ccc21	51.7	54.0*	6.6	-2.5	102.2*	4.3	17.6	x
Nc1c(S(=O)(=O)c2cccs2)c2nc3ccccc3nc2n1/N=C/c1cccc(O)c1	22.7	78.9*	-3.7	3.1	97.0*	4.9	56.5*	86.1*
O=C(NCC1CCCO1)c1cc(S(=O)(=O)N2CCOCC2)ccc1Cl (centres undefined)	-3.3	9.0	-4.4	10.9	-8.2	-0.5	x	x
O=C(CC1S/C(=N/N=C/c2cccs2)NC1=O)Nc1ccc(Cl)c(Cl)c1 (centres undefined)	0.4	17.8	-5.3	-1.6	-7.4	-8.6	x	x
CCOc1ccc(C(=O)N/N=C(\c2ccccc2)c2ccccn2)cc1	45.6	71.3*	26.7	14.0	61.2	41.1	87.5*	30.1
CCOc1ccc(NC(=O)CCN2CCN(S(=O)(=O)c3ccc(F)cc3)CC2)cc1	5.8	-9.3	-4.0	-46.1	8.6	-6.5	x	x
Cc1cccc(CNc2ncnc3ccc(-c4ccoc4)cc23)c1	x	78.8*	0.3	-53.4	1.3	-6.8	64.2*	23.8
N#CCSc1nc2c(sc(=S)n2Cc2ccco2)c(=O)n1-c1ccc(F)cc1	-9.9	60.9*	-22.2	-16.2	6.0	10.8	58.0*	31.6
O=C(CCN1C(=O)/C(=C/c2ccc(F)cc2)SC1=S)N[C@@H](CO)Cc1ccccc1	-18.4	82.1*	7.6	-16.2	5.0	-0.4	60.9*	37.3*
CSC(SC)=C(C#N)C(=O)c1ccccc1	-25.1	13.0	6.3	-53.0	71.2	5.8	x	x
COc1ccc2c(c1)[nH]c1c(=O)n(/N=C/C3C(C)C=C(C)CC3C)c(=O)[nH]c12 (centres undefined)	u	69.3*	15.7	14.3	100.4*	-1.6	12.8	x
COc1ccccc1/C=C1\SC(=S)N(CCC(=O)NCCc2ccc(O)cc2)C1=O	0.9	59.6*	-8.4	-35.0	-17.3	-4.0	38.2	68.8*
CCC(=O)NC(c1ccccc1OC)c1ccc2cccnc2c1O (centres undefined)	79.9*	69.5*	30.4	-17.4	92.9*	49.3	59.7*	32.5
Cc1c(C#N)c(N)nc2c3c(sc12)NC(=O)CC3c1ccc(Cl)cc1 (centres undefined)	47.5	92.5*	17.2	10.6	-14.5	22.4	24.4	x
Cc1ccc(C(=O)Cn2c(C(=O)/C=C/c3ccccc3)nc3ccccc32)cc1	-20.0	55.5*	3.1	-11.0	41.2	9.3	55.0*	52.9*
C/C(=N\NC(=O)c1nnn(-c2nonc2N)c1CN1CCCCC1)c1ccccc1O	-8.1	51.3*	-4.9	7.8	81.4*	12.7	47.0*	43.7*
Cc1[nH]nc2nc(SCC(=O)NCCC3=CCCCC3)n(-c3ccc(Br)cc3)c(=N)c12	74.5*	91.2*	19.6	-22.8	56.5	5.4	47.4*	31.1
Cc1ccccc1NC(=O)COC(=O)c1ccc(S(C)(=O)=O)c([N+](=O)[O-])c1	-42.1	55.5*	16.9	14.5	-8.0	7.9	32.6	x
SMILES	aSyn 5UTR inh	Mdm2 MdmX PPI	Jurkat NFkB inh	697 NFkB inh	CSC inhib	Gli-Sufu block	Mdm2-MdmX conf	Full FLuc ctr
CCOC(=O)c1c(NC(=O)C(NCCN(C)C)c2ccccc2)sc2c1CCCC2 (centres undefined)	34.4	94.2*	12.6	-9.0	27.4	-10.6	37.1	68.6*
C[C@]12CC[C@@H]3c4ccc(OC(=O)c5ccccc5)cc4CC[C@H]3[C@@H]1CC[C@@H]2O	-11.9	41.3	14.5	8.2	7.2	-11.5	x	x
CCCn1c(=O)c(C(=O)NNS(=O)(=O)c2ccc(C)cc2)c(O)c2ccccc21	6.7	50.9*	-11.2	-8.0	36.4	-3.6	30.2	84.6*
COc1cc(C(=O)O/N=C(\N)Cc2ccc([N+](=O)[O-])cc2)cc(OC)c1OC	81.1*	85.1*	26.0	-56.4	29.8	7.5	69.5*	70.5*
O=[N+]([O-])c1ccc(COc2ccc(-c3[nH]ncc3-c3ccc(Cl)cc3)c(O)c2)cc1	25.1	82.5*	13.4	13.7	82.4*	7.0	51.2*	42.6*
COc1ccc(NS(=O)(=O)c2ccc(O)c(C(=O)OCC(=O)NC(C)C3CC4CCC3C4)c2)cc1 (centres undefined)	18.5	4.2	3.2	10.0	x	-8.0	x	x
CCCCCCOc1ccc(/C(C)=N/NC2=NCCN2)cc1[N+](=O)[O-]	42.9	52.1*	45.7	-57.1	u	15.7	70.8*	106.2*
Cc1c(NC(=S)Nc2cccc(Cl)c2)c(=O)n(-c2ccccc2)n1C	6.8	10.8	5.6	-5.9	2.9	-0.2	x	x
COc1ccc(C2c3ccc4ccccc4c3Oc3ncn(CCN4CCOCC4)c(=N)c32)cc1OC (centres undefined)	105.4*	69.3*	11.5	2.5	x	4.8	46.6*	66.7*
Clc1ccc(Cl)c(OCc2cc(-c3ccccc3Cl)on2)c1	-154.8	20.2	-81.2	-10.9	5.5	5.0	x	x
Cc1nc2c3cc(F)ccc3n(Cc3ccccc3)c2s1	8.0	53.0*	36.3	-39.6	118.4*	-4.4	55.0*	68.6*
COc1ccc(C(CNC(=O)c2cc3c(s2)CCC(C)C3)N2CCCC2)cc1 (centres undefined)	x	41.0	-13.0	-4.6	4.2	13.9	x	x
O=C1/C(=C/c2cccs2)SC(=S)N1CCC(=O)N1CCCCC1CCO (centres undefined)	-108.5	36.7	-5.4	-1.4	-0.7	34.5	x	x
CC(OC(=O)Cc1c[nH]c2ccccc12)C(=O)Nc1ccccc1[N+](=O)[O-] (centres undefined)	11.8	-5.0	3.5	8.8	-5.7	-24.8	x	x
COc1ccc(C(=O)CSc2ccccc2C(=O)O)cc1	-30.4	23.2	-31.0	-45.5	-15.2	-23.3	x	x
CC(C)OCCCN(C)C1CCN(S(=O)(=O)c2ccc(-c3cc(C(F)(F)F)no3)s2)CC1	31.5	50.4*	11.5	-9.4	51.2	43.4	30.2	x

Screens from PubChem.
